# Experimental data as given in the supplement of paper PMC11732987, “Enantioselective OTUD7B fragment discovery through chemoproteomics screening and high-throughput optimisation” (Communications Chemistry, 2025).
# Unmarked numbers belong to inactive results.
# Columns and labels:
# Assay in all cases: log2 ratio of Biotin-Ahx-Ub-VS probe labelling (fragment/DMSO); higher = less target engagement (more negative = stronger competition), active = hit call of the paper (q ≤ 0.05, log2 ratio ≤ -1)
# Settings in all cases: compound concentration: 200 uM; treatment time: 3 h
# USP19 = molecular target: T1, USP19 (UniProt O94966)
# T1 sequence (whole entry): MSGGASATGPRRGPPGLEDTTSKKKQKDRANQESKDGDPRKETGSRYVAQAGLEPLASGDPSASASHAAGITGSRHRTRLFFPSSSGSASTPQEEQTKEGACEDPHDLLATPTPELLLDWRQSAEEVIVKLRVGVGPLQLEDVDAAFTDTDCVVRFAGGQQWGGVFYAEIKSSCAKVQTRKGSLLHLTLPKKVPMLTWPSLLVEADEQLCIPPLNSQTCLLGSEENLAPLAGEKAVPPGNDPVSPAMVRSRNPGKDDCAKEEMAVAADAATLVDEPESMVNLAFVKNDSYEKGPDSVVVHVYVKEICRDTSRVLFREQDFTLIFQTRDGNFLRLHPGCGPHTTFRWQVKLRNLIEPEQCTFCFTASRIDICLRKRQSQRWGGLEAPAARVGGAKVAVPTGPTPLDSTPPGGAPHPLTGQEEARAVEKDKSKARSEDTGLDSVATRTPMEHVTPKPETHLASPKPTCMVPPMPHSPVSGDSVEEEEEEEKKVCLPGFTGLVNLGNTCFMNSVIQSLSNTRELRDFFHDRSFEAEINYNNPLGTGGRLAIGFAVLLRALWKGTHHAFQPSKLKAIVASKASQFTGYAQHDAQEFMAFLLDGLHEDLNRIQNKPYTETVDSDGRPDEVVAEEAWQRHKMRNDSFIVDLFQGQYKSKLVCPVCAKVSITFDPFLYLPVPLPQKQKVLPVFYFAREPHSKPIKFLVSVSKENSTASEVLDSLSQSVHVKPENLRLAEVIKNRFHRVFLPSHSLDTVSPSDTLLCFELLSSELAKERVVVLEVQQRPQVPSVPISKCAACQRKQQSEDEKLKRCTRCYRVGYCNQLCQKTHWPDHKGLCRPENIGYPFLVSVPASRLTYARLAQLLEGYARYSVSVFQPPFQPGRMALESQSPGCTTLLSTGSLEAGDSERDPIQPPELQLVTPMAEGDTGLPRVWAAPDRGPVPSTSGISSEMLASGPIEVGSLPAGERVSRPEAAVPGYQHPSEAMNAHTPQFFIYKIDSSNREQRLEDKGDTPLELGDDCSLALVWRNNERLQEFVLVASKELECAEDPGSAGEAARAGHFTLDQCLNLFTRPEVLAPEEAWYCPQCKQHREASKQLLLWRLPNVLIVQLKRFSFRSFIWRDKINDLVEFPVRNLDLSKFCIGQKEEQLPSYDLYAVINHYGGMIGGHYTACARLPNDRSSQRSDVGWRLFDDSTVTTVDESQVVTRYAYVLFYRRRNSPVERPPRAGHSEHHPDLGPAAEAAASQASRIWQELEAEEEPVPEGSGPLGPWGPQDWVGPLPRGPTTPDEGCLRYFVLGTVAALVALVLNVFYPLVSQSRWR
# Outline: (§1)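 Labelling with Biotin-Ahx-Ub-VS (0.5 µM final, 1 h) followed a 3 h triplicate treatment of HEK293T lysate (495 µg per sample, Tris/CHAPS/IGEPAL buffer with protease inhibitors) with fragment at 200 µM or vehicle. Labelled DUBs were NeutrAvidin-enriched, digested with LysC and trypsin, and run by diaPASEF LC-MS/MS. The values, average log2 fragment/vehicle ratios by unpaired t-test, come from global-median-normalised Spectronaut label-free quantities. Proteins with ≥2 unique peptides were used.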
# USP24 = USP24 (UniProt Q9UPU5)
# Outline: as §1
# USP25 = molecular target: T2, USP25 (UniProt Q9UHP3)
# T2 sequence (whole entry): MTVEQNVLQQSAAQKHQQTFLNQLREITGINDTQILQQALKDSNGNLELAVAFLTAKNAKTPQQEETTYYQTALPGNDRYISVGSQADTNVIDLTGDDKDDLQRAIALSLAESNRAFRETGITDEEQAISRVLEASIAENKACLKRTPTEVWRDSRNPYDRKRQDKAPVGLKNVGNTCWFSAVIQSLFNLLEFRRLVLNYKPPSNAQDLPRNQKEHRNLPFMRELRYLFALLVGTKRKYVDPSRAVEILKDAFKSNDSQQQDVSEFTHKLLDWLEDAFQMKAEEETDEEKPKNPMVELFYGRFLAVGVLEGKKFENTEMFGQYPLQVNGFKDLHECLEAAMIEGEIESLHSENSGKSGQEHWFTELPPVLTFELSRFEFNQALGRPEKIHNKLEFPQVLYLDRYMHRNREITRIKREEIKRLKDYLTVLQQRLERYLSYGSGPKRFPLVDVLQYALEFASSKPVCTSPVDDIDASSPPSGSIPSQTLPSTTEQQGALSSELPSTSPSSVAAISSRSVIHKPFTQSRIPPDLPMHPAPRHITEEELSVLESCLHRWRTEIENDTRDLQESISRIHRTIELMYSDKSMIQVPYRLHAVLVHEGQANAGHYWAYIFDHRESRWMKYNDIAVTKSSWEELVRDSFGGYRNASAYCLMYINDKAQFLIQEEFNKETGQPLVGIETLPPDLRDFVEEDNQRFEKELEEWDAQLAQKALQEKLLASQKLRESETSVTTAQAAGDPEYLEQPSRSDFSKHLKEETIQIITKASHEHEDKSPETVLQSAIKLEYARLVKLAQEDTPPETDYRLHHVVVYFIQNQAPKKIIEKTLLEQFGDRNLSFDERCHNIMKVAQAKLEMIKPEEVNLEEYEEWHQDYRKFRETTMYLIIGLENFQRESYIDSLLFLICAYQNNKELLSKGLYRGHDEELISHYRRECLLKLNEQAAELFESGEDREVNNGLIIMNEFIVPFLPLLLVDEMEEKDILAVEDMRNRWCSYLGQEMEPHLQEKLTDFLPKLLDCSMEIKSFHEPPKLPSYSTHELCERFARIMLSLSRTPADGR
# Outline: as §1
# USP28 = molecular target: T3, USP28 (UniProt Q96RU2)
# T3 sequence (whole entry): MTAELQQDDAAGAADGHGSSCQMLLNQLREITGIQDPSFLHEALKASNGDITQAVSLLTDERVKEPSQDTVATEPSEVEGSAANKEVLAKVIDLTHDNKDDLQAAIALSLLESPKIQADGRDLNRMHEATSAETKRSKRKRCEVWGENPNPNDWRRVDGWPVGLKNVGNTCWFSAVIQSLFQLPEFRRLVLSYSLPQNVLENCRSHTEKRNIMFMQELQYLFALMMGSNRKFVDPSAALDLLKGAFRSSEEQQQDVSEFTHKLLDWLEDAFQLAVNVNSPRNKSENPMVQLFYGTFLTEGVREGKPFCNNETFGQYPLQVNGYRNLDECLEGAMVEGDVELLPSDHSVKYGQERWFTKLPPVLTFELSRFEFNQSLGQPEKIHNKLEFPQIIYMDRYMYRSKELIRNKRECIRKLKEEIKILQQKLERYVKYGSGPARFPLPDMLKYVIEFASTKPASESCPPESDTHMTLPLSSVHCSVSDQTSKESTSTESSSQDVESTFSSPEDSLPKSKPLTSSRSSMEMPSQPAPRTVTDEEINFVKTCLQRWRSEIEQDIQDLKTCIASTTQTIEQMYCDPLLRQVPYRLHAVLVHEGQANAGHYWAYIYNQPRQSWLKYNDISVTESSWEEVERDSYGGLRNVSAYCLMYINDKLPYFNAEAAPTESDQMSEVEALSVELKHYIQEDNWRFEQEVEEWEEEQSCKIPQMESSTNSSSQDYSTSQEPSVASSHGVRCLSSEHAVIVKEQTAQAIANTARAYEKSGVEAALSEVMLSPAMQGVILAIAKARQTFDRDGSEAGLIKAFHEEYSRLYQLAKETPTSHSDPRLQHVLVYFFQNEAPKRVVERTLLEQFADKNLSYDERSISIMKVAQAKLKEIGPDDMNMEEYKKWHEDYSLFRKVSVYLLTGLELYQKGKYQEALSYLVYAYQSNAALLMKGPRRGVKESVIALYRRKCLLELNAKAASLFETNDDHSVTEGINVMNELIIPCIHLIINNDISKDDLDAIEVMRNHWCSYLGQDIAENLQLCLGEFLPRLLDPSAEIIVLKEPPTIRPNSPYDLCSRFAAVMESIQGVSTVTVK
# Outline: as §1
# USP24, sequence (Q9UPU5 whole entry): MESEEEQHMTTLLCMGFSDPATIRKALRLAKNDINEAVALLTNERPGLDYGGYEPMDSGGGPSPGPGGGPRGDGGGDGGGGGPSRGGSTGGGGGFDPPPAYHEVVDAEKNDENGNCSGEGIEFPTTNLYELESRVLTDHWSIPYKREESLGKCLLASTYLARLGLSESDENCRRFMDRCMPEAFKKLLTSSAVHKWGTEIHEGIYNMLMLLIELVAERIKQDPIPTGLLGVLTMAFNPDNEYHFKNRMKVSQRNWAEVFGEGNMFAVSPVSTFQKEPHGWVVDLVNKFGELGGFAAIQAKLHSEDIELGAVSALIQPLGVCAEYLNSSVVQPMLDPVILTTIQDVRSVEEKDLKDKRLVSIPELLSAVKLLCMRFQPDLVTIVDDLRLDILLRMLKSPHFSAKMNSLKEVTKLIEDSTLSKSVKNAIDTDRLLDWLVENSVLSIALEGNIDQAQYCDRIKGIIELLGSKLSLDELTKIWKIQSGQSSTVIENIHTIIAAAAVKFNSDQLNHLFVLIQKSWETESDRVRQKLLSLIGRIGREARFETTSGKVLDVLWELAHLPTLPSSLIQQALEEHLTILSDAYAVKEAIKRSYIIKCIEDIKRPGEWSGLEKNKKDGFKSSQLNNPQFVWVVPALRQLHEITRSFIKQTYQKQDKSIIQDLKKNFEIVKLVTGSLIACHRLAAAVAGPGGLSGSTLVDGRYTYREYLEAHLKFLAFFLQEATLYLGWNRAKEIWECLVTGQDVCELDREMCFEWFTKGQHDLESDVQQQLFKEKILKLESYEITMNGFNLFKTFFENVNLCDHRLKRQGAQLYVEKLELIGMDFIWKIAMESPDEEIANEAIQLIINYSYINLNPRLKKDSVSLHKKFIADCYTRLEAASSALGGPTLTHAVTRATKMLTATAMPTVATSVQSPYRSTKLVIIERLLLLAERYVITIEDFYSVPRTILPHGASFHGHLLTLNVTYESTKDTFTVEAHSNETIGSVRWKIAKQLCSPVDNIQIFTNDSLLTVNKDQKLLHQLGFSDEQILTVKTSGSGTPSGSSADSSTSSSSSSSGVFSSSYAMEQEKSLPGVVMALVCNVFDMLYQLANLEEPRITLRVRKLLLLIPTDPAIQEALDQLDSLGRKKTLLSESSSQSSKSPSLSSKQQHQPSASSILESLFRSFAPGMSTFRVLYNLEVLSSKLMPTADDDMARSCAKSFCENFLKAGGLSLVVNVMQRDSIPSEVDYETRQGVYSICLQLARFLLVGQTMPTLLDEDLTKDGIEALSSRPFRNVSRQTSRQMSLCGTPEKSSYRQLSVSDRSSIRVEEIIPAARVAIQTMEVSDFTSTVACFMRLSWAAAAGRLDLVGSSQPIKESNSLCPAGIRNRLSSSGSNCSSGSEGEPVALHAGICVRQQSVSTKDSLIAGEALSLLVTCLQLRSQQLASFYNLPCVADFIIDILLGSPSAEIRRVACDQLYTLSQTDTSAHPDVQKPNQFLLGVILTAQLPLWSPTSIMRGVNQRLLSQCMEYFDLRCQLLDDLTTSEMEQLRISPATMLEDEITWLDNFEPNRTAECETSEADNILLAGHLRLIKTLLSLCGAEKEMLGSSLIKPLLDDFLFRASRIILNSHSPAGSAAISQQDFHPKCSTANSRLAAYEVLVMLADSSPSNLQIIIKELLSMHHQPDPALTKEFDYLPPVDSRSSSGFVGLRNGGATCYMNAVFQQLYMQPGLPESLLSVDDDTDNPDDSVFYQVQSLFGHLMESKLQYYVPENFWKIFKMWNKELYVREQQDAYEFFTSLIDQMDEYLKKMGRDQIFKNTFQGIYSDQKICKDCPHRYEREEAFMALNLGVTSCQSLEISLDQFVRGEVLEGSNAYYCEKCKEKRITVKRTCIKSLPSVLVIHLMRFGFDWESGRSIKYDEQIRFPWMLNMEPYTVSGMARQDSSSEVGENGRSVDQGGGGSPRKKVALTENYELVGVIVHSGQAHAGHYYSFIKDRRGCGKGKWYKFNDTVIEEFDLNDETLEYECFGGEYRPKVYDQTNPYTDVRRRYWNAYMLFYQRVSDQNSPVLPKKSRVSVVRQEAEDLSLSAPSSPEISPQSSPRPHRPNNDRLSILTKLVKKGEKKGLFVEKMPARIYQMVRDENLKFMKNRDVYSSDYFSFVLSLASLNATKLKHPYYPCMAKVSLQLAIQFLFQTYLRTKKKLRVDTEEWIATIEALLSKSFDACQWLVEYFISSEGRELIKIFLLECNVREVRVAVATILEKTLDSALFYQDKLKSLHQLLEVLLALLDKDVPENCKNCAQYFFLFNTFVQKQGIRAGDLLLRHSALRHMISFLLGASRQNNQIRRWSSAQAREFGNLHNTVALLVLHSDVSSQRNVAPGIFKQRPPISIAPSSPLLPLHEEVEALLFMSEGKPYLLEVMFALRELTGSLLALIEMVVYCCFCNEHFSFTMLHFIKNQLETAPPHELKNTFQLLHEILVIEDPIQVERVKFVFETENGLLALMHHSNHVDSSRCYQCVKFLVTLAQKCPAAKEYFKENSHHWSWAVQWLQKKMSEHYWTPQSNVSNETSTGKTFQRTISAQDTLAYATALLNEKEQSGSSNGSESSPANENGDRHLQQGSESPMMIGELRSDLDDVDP
smiles,measurement,setting,value
O=C(CCl)Nc1cc2c(cc1Cl)OCCO2,log2 ratio of Biotin-Ahx-Ub-VS probe labelling,USP19,0.00638
same,log2 ratio of Biotin-Ahx-Ub-VS probe labelling,USP24,-0.0527
same,log2 ratio of Biotin-Ahx-Ub-VS probe labelling,USP25,-1.52 (active)
same,log2 ratio of Biotin-Ahx-Ub-VS probe labelling,USP28,-1.81 (active)
